According to PubChem BioAssay (EPA / NIEHS):
Activity calls are given as the source filed them. How the source made its calls: active means hit-call score of the fitted dose curve at least 0.9, where 1 is the maximum; inactive means score below 0.9.

These compounds were tested against Paired box protein Pax-6 (Homo sapiens) (UniProt P26367) (assay: ATG_Pax6_CIS: Attagene CIS-FACTORIAL HepG2 Assay for human Paired Box 6 (PAX6) (AID 2282956)). Conditions: HepG2 CIS-FACTORIAL PAX6 reporter transcription, RNA readout; actives raise or lower the signal.
Experimental: ATG_CIS is a cell-based, multiplexed-readout assay that uses HepG2, a human liver cell line, with measurements taken at 24 hours after chemical dosing in a 24-well plate.ATG_Pax6_CIS is one of 52 assay component(s) measured or calculated from the ATG_CIS assay. It is designed to make measurements of mRNA induction, a form of inducible reporter, as detected with fluorescence intensity signals by Reverse transcription polymerase chain reaction (RT-PCR) and Capillary electrophoresis technology.Data from the assay component ATG_Pax6_CIS was analyzed into 1 assay endpoint. This assay endpoint, ATG_Pax6_CIS, was analyzed with bidirectional fitting relative to DMSO as the negative control and baseline of activity. Using a type of inducible reporter, measures of mRNA for gain or loss-of-signal activity can be used to understand the reporter gene at the transcription factor-level as they relate to the gene PAX6. Furthermore, this assay endpoint can be referred to as a primary readout, because this assay has produced multiple assay endpoints where this one serves a reporter gene function. To generalize the intended target to other relatable targets, this assay endpoint is annotated to the dna binding intended target family, where the subfamily is paired box protein.
Human liver HepG2 cells are transiently transfected with multiple reporter transcription units (MRTUs) in 6-well plates using FuGene 6 reagent (Roche; 3 ml FuGene/1 mg DNA). The MRTU constructs are regulated by a cis-regulating element (promoter). […] A major difference between the CIS and TRANS system is that in CIS activities of endogenous TFs are measured, whereas the TRANS assay evaluates changes in activities of exogenous, chimeric NR-Gal4 proteins. […] At the end of 24 hour incubation, total RNA was isolated using TriZol reagent (Invitrogen). The isolated RNA is then reverse-transcribed using oligo(dT) primer and Mo-MLV reverse transcriptase (Invitrogen) with DNAse I (Ambion) treatment for 30 min. The one-tenth of the produced cDNA was amplified by PCR using Taq DNA polymerase (Invitrogen) and two reporter sequence-specific primers. The PCR products were fluorescently labeled by primer extension with 6-arboxyfluorescein (6-FAM) 5'-labeled reporter sequence-specific primer (2 min at 95 C, 20 s at 68 C and 10 min at 72 C) and these products were digested with 5U of HpaI (New England Biolabs) for 2h at 37 C. The fragments were purified using Qiaquick PCR columns (Qiagen), analyzed on an ABI 3130xL genetic analyzer (Applied Biosystems) with peak positions identified by using a set of X-rhodamine (ROX)-labeled MapMarker1000 molecular weight standards (BioVentures). The raw capillary electrophoresis data was processed using Attagraph software (Attagene).

Paired box protein Pax-6 (Homo sapiens), sequence (P26367 whole entry, looked up): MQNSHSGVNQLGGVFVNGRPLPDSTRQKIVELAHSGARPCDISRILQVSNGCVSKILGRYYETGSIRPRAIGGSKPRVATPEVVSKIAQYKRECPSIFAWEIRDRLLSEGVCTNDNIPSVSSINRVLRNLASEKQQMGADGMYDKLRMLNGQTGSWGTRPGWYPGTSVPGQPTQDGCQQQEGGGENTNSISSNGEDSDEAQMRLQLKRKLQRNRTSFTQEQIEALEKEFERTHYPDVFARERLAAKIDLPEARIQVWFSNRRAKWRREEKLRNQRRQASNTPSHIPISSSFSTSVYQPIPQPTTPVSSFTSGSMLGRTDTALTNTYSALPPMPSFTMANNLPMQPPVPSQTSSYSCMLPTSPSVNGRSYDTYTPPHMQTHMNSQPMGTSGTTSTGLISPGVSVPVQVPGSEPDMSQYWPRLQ

outcome, inactive:
CCC(=O)OCc1ccc(OC)cc1, O=C(O)Cc1c[nH]c2ccccc12, O=[N+]([O-])c1ccc2nc[nH]c2c1, CNC(=C[N+](=O)[O-])NCCSCc1csc(CN(C)C)n1, O=C(Oc1ccccc1)c1ccccc1, CC(C)n1c(/C=C/[C@@H](O)C[C@@H](O)CC(=O)O)c(-c2ccc(F)cc2)c2ccccc21, CC(C)(C)NC(=O)[C@@H]1CN(Cc2cccnc2)CCN1C[C@@H](O)C[C@@H](Cc1ccccc1)C(=O)N[C@H]1c2ccccc2C[C@H]1O, COC(=O)c1ccccc1, O=C(OCc1ccccc1)c1ccccc1, O=C(O)/C=C\C(=O)O, CCC(C)=NO, CC(=O)Nc1c(I)c(NC(C)=O)c(I)c(C(=O)O)c1I, N#CCN(CC#N)CCN(CC#N)CC#N, CCCCCCC(O)CCCCCCCCCCC(=O)OC (stereo not given), F[B-](F)(F)F, CC/C=C\CCO, Cc1cc(-n2nc3ccc(Cl)cc3n2)c(O)c(C(C)(C)C)c1, C=CCOCC(CC)(CO)COCC=C, C=CN1CCCCCC1=O, Cc1ccccc1S(=O)(=O)O, Cc1cc2nc3c(=O)[nH]c(=O)nc-3n(C[C@H](O)[C@H](O)[C@H](O)CO)c2cc1C, COCCCN, CC(=O)CCc1ccccc1, NCc1ccccc1, CC(=O)c1nccs1, O=C(c1ccccc1)c1ccccc1O, C=C(C)C(=O)OCC1CCCO1 (stereo not given), C1=CCC=C1, CCC(C)NC(N)=O (stereo not given), C/C=C(\C)C(=O)OCC/C=C\CC, CC/C=C/CCO, CCCCCC[C@@H](O)C/C=C\CCCCCCCC(=O)O, C[Si](C)(C)O[Si](C)(C)O[Si](C)(C)C, Nc1nnc(-c2ccc([N+](=O)[O-])o2)o1, OCCc1ccccn1, CC1=CCCC(C)(C)C12CCC(C)O2 (stereo not given), CCCCCC1CCCC(=O)O1 (stereo not given), CN1CCCC1, NC(=O)c1ccc(N)cc1, CCCc1c(OCCCCc2nn[nH]n2)ccc(C(C)=O)c1O
